{"source": "PubChem BioAssay AID504725", "about": "(Broad Institute, 2011)", "note": "Potency and affinity values are given separately. A number with no mark means an inactive call. Active and inactive are the calls of the source. No rule for the calls is given here."}
{"molecular_target": "KSHV LANA C-terminal domain (residues 932-1162) binding to LBS DNA (UniProt O40947)", "assay": "inhibitors of C-LANA binding to LBS DNA, dose response, biochemical, fluorescence polarization, cherry-picked samples (AID 504725)", "conditions": "MBP-C-LANA / FAM-LBS DNA fluorescence polarization, percent change from plate compound-well median; series mostly up to 35 µM; activity change, negative = inhibition: at the top concentration", "units": {"activity change, negative = inhibition": "%"}}
{"molecule": "CC(C)(C)OC(=O)C[C@@H]1C/C=C\\C[C@H](CC(=O)N(CCO)Cc2ccccc2)C(=O)N[C@@H](c2ccccc2)COC1=O", "activity change, negative = inhibition": 1.18}
{"molecule": "O=S(=O)(O)c1cc(O)c2cc(Nc3ccccc3)ccc2c1", "activity change, negative = inhibition": -17.8}
{"molecule": "CC(=O)OCCCn1c(C)[n+](C)c2cc(Cl)c(Cl)cc21", "activity change, negative = inhibition": 2.61}
{"molecule": "COc1cc(OC)cc(C(=O)NC2CC3CCC(C2)N3C)c1", "note": "(stereo not drawn)", "activity change, negative = inhibition": 5.68}
{"molecule": "Nc1c(-c2ccccn2)cnn1-c1nc(-c2ccc(F)cc2)cs1", "activity change, negative = inhibition": 1.14}
{"molecule": "O=C(O)CCN1C(=O)/C(=C\\c2ccc(-c3nc4ccccc4s3)o2)SC1=S", "activity change, negative = inhibition": -1.43}
{"molecule": "CCCCn1c(NS(=O)(=O)c2ccc(C)cc2)c(S(=O)(=O)c2ccccc2)c2nc3ccccc3nc21", "activity change, negative = inhibition": -17.6}
{"molecule": "Cc1cccc(COc2ccc(/C=N/NC(=O)c3nnn(-c4nonc4N)c3COc3ccc(F)cc3)cc2)c1", "activity change, negative = inhibition": 8.39}
{"molecule": "Cc1cc(Cl)ccc1N1C(=O)CC(NNC(=O)c2cccnc2)C1=O", "note": "(stereo not drawn)", "activity change, negative = inhibition": -4.69}
{"molecule": "CCc1ccc(N2CC(C(=O)OCC(=O)N(CC)c3c(N)n(Cc4ccccc4)c(=O)[nH]c3=O)CC2=O)cc1", "note": "(stereo not drawn)", "activity change, negative = inhibition": -2.35}
{"molecule": "CCN(C(=O)COC(=O)CNS(=O)(=O)c1ccc(SC)c([N+](=O)[O-])c1)C1CCCCC1", "activity change, negative = inhibition": -3.89}
{"molecule": "O=C1c2c(O)ccc(O)c2C(=O)c2c(NCCNCCO)ccc(NCCNCCO)c21", "outcome": "inactive"}
{"molecule": "O=C(O)c1ccccc1NS(=O)(=O)c1ccc(N/N=C/c2ccc(O)c(O)c2)c([N+](=O)[O-])c1", "activity change, negative = inhibition": -16.6}
{"molecule": "O=C(CCN1C(=O)/C(=C/c2ccco2)SC1=S)Nc1ccc(C(=O)O)c(O)c1", "activity change, negative = inhibition": -10.2}
{"molecule": "CC(C)Cc1nc(SCC(=O)Nc2nnc(CC(C)C)s2)n[nH]1", "activity change, negative = inhibition": 1.85}
{"molecule": "COc1ccc(-c2nc(C(=O)O)cs2)cc1OC", "activity change, negative = inhibition": 2.06}
{"molecule": "COc1ccc(-c2cnc3n2CCCCC3)cc1", "activity change, negative = inhibition": 0.703}
{"molecule": "O=C1c2ccccc2C(Nc2ccc3c(c2)OCCO3)N1Cc1ccc2c(c1)OCO2", "note": "(stereo not drawn)", "activity change, negative = inhibition": 2.85}
{"molecule": "CCOC(=O)C1C2C=CC3(CN(c4cccc(Cl)c4)C(=O)C13)O2", "note": "(stereo not drawn)", "activity change, negative = inhibition": -3.47}
{"molecule": "CCCc1cc(=O)oc2cc(C)cc(OCC(=O)O)c12", "activity change, negative = inhibition": -0.34}
{"molecule": "COc1cc(SC)ccc1C(=O)Nc1nc(C)cs1", "activity change, negative = inhibition": -2.79}
{"molecule": "Cc1nn(Cc2c(F)c(F)c(F)c(F)c2F)c(C)c1NC(=O)c1ccnn1C", "activity change, negative = inhibition": -5.68}
{"molecule": "COc1ccc(N(CC(=O)NCc2ccc3c(c2)OCO3)C(=O)c2csnn2)cc1", "activity change, negative = inhibition": -0.054}
{"molecule": "Cc1ccc(/C=C/S(=O)(=O)N2CCC(C(=O)O)CC2)cc1", "activity change, negative = inhibition": -6.1}
{"molecule": "CC(Sc1nc(-c2ccco2)nc2c1c(=O)n(C)c(=O)n2C)C(=O)O", "note": "(stereo not drawn)", "activity change, negative = inhibition": -1.29}
{"molecule": "CN(c1ccccc1)S(=O)(=O)c1cccc(NS(=O)(=O)c2cccc(C(=O)O)c2)c1", "activity change, negative = inhibition": 2.38}
{"molecule": "Cc1ccc(NC(=O)c2ccc(Cl)c(S(=O)(=O)N3CCc4ccccc43)c2)nc1", "activity change, negative = inhibition": -5.6}
{"molecule": "COc1cccc(NC(=S)N2CCN(C(c3ccccc3)c3ccccc3)CC2)c1", "activity change, negative = inhibition": 4.03}
{"molecule": "Cc1c(N)cc(S(=O)(=O)O)cc1NC(=O)c1cccc([N+](=O)[O-])c1", "activity change, negative = inhibition": -8.5}
{"molecule": "O=C(c1cnn2c(-c3ccccc3)cc(-c3ccccc3)nc12)N1CCN(Cc2ccccc2)CC1", "activity change, negative = inhibition": -0.43}
{"molecule": "O=C(C1CCCO1)N1CCN(c2ncccn2)CC1", "note": "(stereo not drawn)", "activity change, negative = inhibition": -1.29}
{"molecule": "O=C(/C=C\\c1ccccc1)Oc1cccc2cccnc12", "activity change, negative = inhibition": 0.031}
{"molecule": "CC(C)Cn1c(N)c(C(=O)CSc2nnc(-c3ccco3)n2C)c(=O)n(C)c1=O", "activity change, negative = inhibition": -1.86}
{"molecule": "Cc1c(C)n(Cc2ccccc2)c2ncnc(Cl)c12", "activity change, negative = inhibition": 0.034}
{"molecule": "CCCc1nnc(NC(=O)CCC(=O)NCc2ccc(OC)cc2)s1", "activity change, negative = inhibition": -2.96}
{"molecule": "CCc1noc(C)c1C(=O)NCCc1c[nH]c2ccccc12", "activity change, negative = inhibition": 2.9}
{"molecule": "CCN1/C(=C2/SC(=S)N(NC(C)=O)C2=O)Sc2ccc(OC)cc21", "activity change, negative = inhibition": -98.7}
{"molecule": "Cc1noc(C)c1-c1nc(CSc2ccccc2)no1", "activity change, negative = inhibition": -2.84}
